# Data reported in PubChem BioAssay (NCATS).
# A number with no mark means an inactive call. Inconclusive results are not listed. Where a call stands in place of a potency, no number is given. Calls of active or inactive are those of the source. Calls follow the shape of the dose curve; as a rule, active = well fitted curve in the direction sought with a large enough effect; inconclusive = small, poorly fitted or top-dose-only effect, or another doubt; inactive = no such curve, though single readings can be large; an effect the other way counts as inactive or inconclusive. Peptide text beside a SMILES is read from it.
# Legend:
# [1] = qHTS to identify inhibitors of the type 1 interferon - major histocompatibility complex class I in skeletal muscle: primary screen against the NCATS Mechanism Interrogation Plate v5.0 (MIPE) Libary (AID 1347411); also: nearly all actives have a fitted effect of over 65% in size; also: potency is read from the fitted curve at half-maximal effect
# Summary of the method: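 HLA-B HiBit myoblasts, dexamethasone-free medium + 4 ng/ml IFN-b, 24 h compound, 11-pt 1:3 from 46 uM final. Readout: Nano-Glo HiBiT lytic luminescence after 10 min lysis, RT.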
# [2] = biological target: Protein phosphatase 1D (Homo sapiens) (UniProt O15297); assay: RapidFire Mass Spectrometry qHTS Assay for Modulators of WT P53-Induced Phosphatase 1 (WIP1) (AID 1347424);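 also: amount of dephosphorylated VEPPL-S-QETFS peptide product formed by WIP1; series mostly up to about 63 µM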
# Summary of the method: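 RapidFire mass spectrometry measured dephosphorylated peptide after 5 min room-temperature reaction of 2 uM VEPPL-pS-QETFS with 10 nM WIP1 (50 mM Tris-HCl pH 7.5, 30 mM MgCl2, 0.1 mM EGTA, BSA), following 1 hr compound preincubation; 1 uM isotope-labelled product standard.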
# [3] = biological target: Protein phosphatase 1D (Homo sapiens) (UniProt O15297); assay: Rhodamine-PBP qHTS Assay for Modulators of WT P53-Induced Phosphatase 1 (WIP1) (AID 1347425)
# Summary of the method: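 5 nM WIP1 + 10 uM Rh-PBP, 50 mM Tris pH 7.5, 30 mM MgCl2, 1 mM TCEP, 0.1 mM EGTA, BSA; cpds pinned, 1 hr RT; + 10 uM phosphopeptide; fluorescence 1-min reads x 11 min; delta = f1 - f0.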
# [4] = Primary qHTS for inhibitors of La Crosse Virus (LACV) - induced cell death in SH-SY5Y cells (AID 1508616);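 also: top concentration of the series differs between compounds; higher means more rescue of cells from virus-induced death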
# Summary of the method: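 Cytopathicity rescue screen: compounds pinned onto SH-SY5Y cells, which are then infected with LACV (MOI 0.01) and held 6 days at 37C. Percent activity is scaled between infected DMSO control and uninfected DMSO control.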
# [5] = biological target: Calcium and integrin-binding protein 1 (Homo sapiens) (UniProt Q99828); assay: Primary qHTS for Identification of Calcium Integrin Binding Protein 1 (CIB1) Competitor (AID 1508620);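 also: GST tagged CIB1 binding a fluorescein labelled alphaIIb integrin peptide tracer; top concentration of the series differs between compounds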
# Summary of the method: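 CIB1-GST (1 uM final) and compound incubated 15 min at room temperature before adding FITC-alphaIIb peptide tracer (100 nM final). Competition for binding read by fluorescence polarization (ex 480, em 540) after another 15 min at room temperature.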
# [6] = qHTS for inhibitors of adenylyl cyclases using a fission yeast platform: a pilot screen against the NCATS LOPAC library (AID 1347410)
# Summary of the method: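 Fission yeast qHTS: CHP2027 cells (AC9-GNAS-PDE4D2, fbp1-GFP), 5x10^6 cells/mL working density, EMM + His/Lys/Ura; LOPAC at up to 57 µM final; 18 h dark, 30C; GFP by laser cytometry. DPI positive control, DMSO vehicle.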
# [7] = Validation qHTS assay for inhibitors of Activation Induced Cytidine Deaminase (AID): UDG Counterscreen signal (AID 1347427)
# Summary of the method: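 Fluorescence at 560 nm excitation, 665 nm emission reports UDG signal after 250 mM NaOH (2x) addition and 30 min. Enzymes (AID 1 uM, UDG 2 U/mL, at 4/3x) preincubated 10 min with compound, then 4 h with 4x 250 nM DJC20/DJC23 substrate at room temperature.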
# [8] = biological target: Single-stranded DNA cytosine deaminase (Homo sapiens) (UniProt Q9GZX7); assay: Validation qHTS assay for inhibitors of Activation Induced Cytidine Deaminase (AID): AID signal (AID 1347429)
# Summary of the method: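 AID+UDG coupled FRET deamination; cpds up to 114 uM final; DJC20/DJC23 substrate, 4 hr RT; NaOH stop, 30 min RT; read Ex 540/Em 590.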
# Sequence of Protein phosphatase 1D (Homo sapiens) (O15297 whole entry, looked up): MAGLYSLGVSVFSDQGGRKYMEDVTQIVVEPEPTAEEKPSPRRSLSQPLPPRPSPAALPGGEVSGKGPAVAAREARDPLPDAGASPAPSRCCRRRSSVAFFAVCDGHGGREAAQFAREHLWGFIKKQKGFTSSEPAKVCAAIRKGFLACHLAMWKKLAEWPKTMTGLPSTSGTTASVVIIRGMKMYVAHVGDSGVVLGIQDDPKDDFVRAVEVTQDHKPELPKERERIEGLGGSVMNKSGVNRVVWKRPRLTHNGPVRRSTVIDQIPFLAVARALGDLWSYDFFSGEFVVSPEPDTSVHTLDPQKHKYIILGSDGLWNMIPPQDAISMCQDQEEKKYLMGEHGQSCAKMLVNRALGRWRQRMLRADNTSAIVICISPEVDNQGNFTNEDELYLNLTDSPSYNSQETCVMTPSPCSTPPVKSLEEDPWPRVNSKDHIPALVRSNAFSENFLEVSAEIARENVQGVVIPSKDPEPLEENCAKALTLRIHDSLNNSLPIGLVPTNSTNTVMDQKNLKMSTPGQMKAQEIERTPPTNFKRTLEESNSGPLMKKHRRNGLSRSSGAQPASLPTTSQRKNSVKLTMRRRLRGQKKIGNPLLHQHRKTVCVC
# Sequence of Calcium and integrin-binding protein 1 (Homo sapiens) (Q99828 whole entry, looked up): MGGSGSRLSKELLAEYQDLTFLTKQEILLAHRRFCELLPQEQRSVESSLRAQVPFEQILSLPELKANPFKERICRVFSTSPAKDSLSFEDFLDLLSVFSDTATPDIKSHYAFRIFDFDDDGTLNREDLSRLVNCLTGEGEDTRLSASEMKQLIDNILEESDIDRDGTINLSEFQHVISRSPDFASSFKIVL
# Sequence of Single-stranded DNA cytosine deaminase (Homo sapiens) (Q9GZX7 whole entry, looked up): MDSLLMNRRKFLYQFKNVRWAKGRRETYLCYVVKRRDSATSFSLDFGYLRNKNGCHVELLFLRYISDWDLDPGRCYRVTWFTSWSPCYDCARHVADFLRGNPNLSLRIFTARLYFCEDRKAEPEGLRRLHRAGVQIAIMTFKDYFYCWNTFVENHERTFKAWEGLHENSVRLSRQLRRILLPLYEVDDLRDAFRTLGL
structure (smiles),measurement,setting,value
O=C(NCC1CCCCN1)c1cc(OCC(F)(F)F)ccc1OCC(F)(F)F (stereo not given),Potency,[1],inactive
same,Potency,[2],inactive
same,outcome,[3],inactive
same,Potency,[4],inactive
same,Potency,[5],inactive
Nc1cc(C(Cl)=C(Cl)Cl)c(S(N)(=O)=O)cc1S(N)(=O)=O,Potency,[1],inactive
same,Potency,[2],inactive
same,outcome,[3],inactive
same,Potency,[4],inactive
same,Potency,[5],inactive
c1ccc2[nH]c(-c3cscn3)nc2c1,Potency,[1],inactive
same,Potency,[2],inactive
same,outcome,[3],inactive
same,Potency,[4],inactive
same,Potency,[5],inactive
O=c1ccc2ccc(O)c(O)c2o1,outcome,[6],inactive
same,Potency,[7],inactive
same,outcome,[8],inactive
same,Potency,[4],inactive
same,Potency,[5],inactive
CCCc1cc(=O)[nH]c(=S)[nH]1,Potency,[1],inactive
same,Potency,[2],inactive
same,outcome,[3],inactive
same,Potency,[4],inactive
Clc1ccc(C(Cn2ccnc2)OCc2ccsc2Cl)c(Cl)c1 (stereo not given),Potency,[1],inactive
same,Potency,[2],inactive
same,outcome,[3],inactive
same,Potency,[4],inactive
COC(=O)[C@H](Cc1ccccc1)NC(=O)[C@@H](N)CC(=O)O (H-Asp-Phe-OMe),Potency,[1],inactive
same,Potency,[2],inactive
same,outcome,[3],inactive
same,Potency,[4],inactive
same,Potency,[5],inactive
CC(C)c1ccc2c(c1)c(SC(C)(C)C)c(CC(C)(C)C(=O)O)n2Cc1ccc(Cl)cc1,outcome,[6],inactive
same,Potency,[7],inactive
same,outcome,[8],inactive
same,Potency,[5],inactive
Cc1nc(-c2ccc(OCC(C)C)c(C#N)c2)sc1C(=O)O,Potency,[1],inactive
same,Potency,[2],inactive
same,outcome,[3],inactive
same,Potency,[4],inactive
same,Potency,[5],inactive
COC1=C(OC)C(=O)C(CCCCCCCCCCO)=C(C)C1=O,Potency,[1],inactive
same,Potency,[2],inactive
same,outcome,[3],inactive
same,Potency,[4],inactive
same,Potency,[5],inactive
CN(C)C(=O)COC(=O)Cc1ccc(OC(=O)c2ccc(N=C(N)N)cc2)cc1,Potency,[1],inactive
same,Potency,[2],inactive
same,outcome,[3],inactive
same,Potency,[4],inactive
Cc1cccc(CN2CCN(C(c3ccccc3)c3ccc(Cl)cc3)CC2)c1 (stereo not given),Potency,[1],inactive
same,Potency,[2],inactive
same,outcome,[3],inactive
same,Potency,[4],inactive
same,Potency,[5],inactive
CC(C)C[C@H](NC(=O)[C@H](Cc1ccccc1)NC(=O)c1cnccn1)B(O)O,Potency,[1],0.0415 µM (active)
same,Potency,[2],inactive
same,outcome,[3],inactive
same,Potency,[4],inactive
same,Potency,[5],inactive
O=C(NCCO[N+](=O)[O-])c1cccnc1,Potency,[1],inactive
same,Potency,[2],inactive
same,outcome,[3],inactive
same,Potency,[4],inactive
same,Potency,[5],inactive
Cc1cc2cc3c(C)cc(=O)oc3c(C)c2o1,Potency,[1],inactive
same,Potency,[2],inactive
same,outcome,[3],inactive
same,Potency,[4],inactive
same,Potency,[5],inactive
CCCCC(CC)COC(=O)C(C#N)=C(c1ccccc1)c1ccccc1 (stereo not given),Potency,[1],inactive
same,Potency,[2],inactive
same,outcome,[3],inactive
same,Potency,[4],inactive
same,Potency,[5],inactive
O=P(O)(O)C(O)(Cn1ccnc1)P(=O)(O)O,"activity change, negative = inhibition",[1],2.74% [at 5.1 µM]
same,Potency,[5],inactive
Nc1ncn([C@H]2C[C@H](O)[C@@H](CO)O2)c(=O)n1,Potency,[1],inactive
same,Potency,[2],inactive
same,outcome,[3],inactive
same,Potency,[5],inactive
CCc1nc(N)nc(N)c1-c1ccc(Cl)cc1,Potency,[1],inactive
same,Potency,[2],inactive
same,outcome,[3],inactive
same,Potency,[4],inactive
same,Potency,[5],inactive
Cn1c(NCCN(CCO)CCCc2ccc([N+](=O)[O-])cc2)cc(=O)n(C)c1=O,Potency,[1],inactive
same,Potency,[2],inactive
same,outcome,[3],inactive
same,Potency,[4],inactive
same,Potency,[5],inactive
CCN(CC)CCOc1ccc(Cc2ccccc2)cc1,Potency,[1],inactive
same,Potency,[2],inactive
same,outcome,[3],inactive
same,Potency,[4],inactive
same,Potency,[5],inactive
CC(=O)Nc1ccc(O)cc1,Potency,[2],inactive
same,outcome,[3],inactive
CCCCN(CCCC)CCC(O)c1cc2c(Cl)cc(Cl)cc2c2cc(C(F)(F)F)ccc12 (stereo not given),Potency,[1],inactive
same,Potency,[2],inactive
same,outcome,[3],inactive
same,Potency,[5],inactive
COc1cc2nc(N3CCN(C(=O)C4CCCO4)CC3)nc(N)c2cc1OC (stereo not given),Potency,[2],inactive
same,outcome,[3],inactive
same,Potency,[7],inactive
same,outcome,[8],inactive
same,Potency,[4],inactive
same,Potency,[5],inactive
CN(C)c1ccc2nc3ccc(=[N+](C)C)cc-3sc2c1,Potency,[1],18.6 µM (active)
same,Potency,[4],inactive
CCC1=C(C)CN(C(=O)NCCc2ccc(S(=O)(=O)NC(=O)NC3CCC(C)CC3)cc2)C1=O (stereo not given),Potency,[1],inactive
same,Potency,[2],inactive
same,Potency,[4],inactive
N[C@@H](Cc1cc(I)c(Oc2cc(I)c(O)c(I)c2)c(I)c1)C(=O)O,Potency,[1],inactive
same,outcome,[3],inactive
same,Potency,[4],inactive
same,Potency,[5],inactive
O=C(O)c1cc(=O)c2c(OCC(O)COc3cccc4oc(C(=O)O)cc(=O)c34)cccc2o1,Potency,[1],inactive
same,Potency,[2],inactive
same,outcome,[3],inactive
same,Potency,[4],inactive
same,Potency,[5],inactive
CCC(C)(Oc1ccc(C2(c3ccc(OC(C)(CC)C(=O)O)cc3)CCCCC2)cc1)C(=O)O (stereo not given),Potency,[1],inactive
same,outcome,[3],inactive
same,Potency,[4],inactive
same,Potency,[5],inactive
COc1cc2c(N3CCN(C(=O)Nc4ccc(OC(C)C)cc4)CC3)ncnc2cc1OCCCN1CCCCC1,Potency,[1],inactive
same,Potency,[2],inactive
same,outcome,[3],inactive
same,Potency,[5],inactive
Nc1nc(Cl)nc2c1ncn2[C@H]1C[C@H](O)[C@@H](CO)O1,Potency,[1],inactive
same,Potency,[5],inactive
CC(C)(S)[C@@H](N)C(=O)O,"activity change, negative = inhibition",[1],-26.4% [at 5.1 µM]
same,Potency,[5],inactive
O=C(O)c1cn(-c2ccc(F)cc2)c2cc(N3CCNCC3)c(F)cc2c1=O,Potency,[1],inactive
same,Potency,[2],inactive
same,outcome,[3],inactive
same,Potency,[4],inactive
same,Potency,[5],inactive
Cc1cc(=O)oc2cc(O)ccc12,Potency,[1],inactive
same,Potency,[2],inactive
same,outcome,[3],inactive
same,Potency,[4],inactive
same,Potency,[5],inactive
CCOC(=O)c1c(C)n(C)c2ccc(O)cc12,Potency,[1],inactive
same,Potency,[2],inactive
same,outcome,[3],inactive
same,Potency,[4],inactive
same,Potency,[5],inactive
Cc1cc2c(s1)Nc1ccccc1N=C2N1CCN(C)CC1,Potency,[1],inactive
same,Potency,[2],inactive
same,outcome,[3],inactive
same,Potency,[4],inactive
same,Potency,[5],inactive
